Screens from PubChem.
Rows were chosen to be rich in hits. Some 9% of all compounds tested hit in one or more screens of this group.
JMJD2A Tudor inh – JMJD2A Tudor domain (human) inhibition; AlphaScreen JMJD2A-Tudor / H3K4me3 peptide binding; Potency, µM (doses to about 114 µM), without a hit: at the top dose activity change, negative = inhibition, actives largely listed as inhibitors; 390,000 tested, 4.4% active; AID 504339; note: % is set by controls: 0 for no effect and ±100 for the full control effect; nearly all actives have a fitted effect of over 50% in size
PLK1 PBD inh – blocks phosphopeptide binding to human PLK1 polo-box domain | AID 720504 | P53350 | Potency, µM, for the others: max response, negative = inhibition, actives largely listed as inhibitors | 360,000 tested, 2.8% active | Plk1 PBD binding of FITC phosphopeptide, fluorescence polarization; note: series mostly up to about 57 µM; % is set by controls: 0 for no effect and ±100 for the full control effect; nearly all actives have a fitted effect of over 65% in size
BAZ2B block – BAZ2B (human) inhibition; AlphaScreen BAZ2B-H3K14Ac peptide displacement; Potency, µM (top dose mostly 114 µM), for the others: at the top dose activity change, negative = inhibition, actives largely listed as inhibitors; 360,000 tested, 4.4% active; AID 504333; note: % is set by controls: 0 for no effect and ±100 for the full control effect; nearly all actives have a fitted effect of over 60% in size
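Inhibition is scored as reduced AlphaScreen emission. The BAZ2B/b-H3(5-23)K14Ac complex (50 nM each) in PBS pH 7.4, 0.01% Tween-20 meets compound (up to 110 uM) for 30 min at RT before bead addition.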
HP1b binding inh – inhibitors of HP1-beta chromodomain binding to methylated histone tails; P83916; AlphaScreen HP1-beta / biotin-H3K9me3 peptide binding; Potency, µM (highest dose often 114 µM), without a hit: at the highest dose activity change, negative = inhibition, actives largely listed as inhibitors; 390,000 tested, 0.56% active; note: nearly all actives have a fitted effect of over 70% in size
Target sequence (P83916 whole entry, looked up): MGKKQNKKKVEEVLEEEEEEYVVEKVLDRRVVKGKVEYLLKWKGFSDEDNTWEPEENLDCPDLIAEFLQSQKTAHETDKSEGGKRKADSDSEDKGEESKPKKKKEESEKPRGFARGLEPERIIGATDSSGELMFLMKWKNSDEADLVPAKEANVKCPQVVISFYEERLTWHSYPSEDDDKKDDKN
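AlphaScreen: HP1-beta (50 nM) preformed 30 min with biotin-H3(1-18)K9me3 peptide (50 nM) in PBS pH 7.4, 0.01% Tween-20. Compound added for 30 min at RT, then streptavidin donor/nickel chelate acceptor beads (10 ug/mL) for 30 min.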
G9a inh – G9a (human) methyltransferase inhibition; 350,000 tested, 8.8% active; Potency, µM (doses to about 102 µM), inactives show top-dose activity, negative = inhibition, most hits filed as inhibitors; G9a H3K9 monomethylation, AlphaScreen, 2 h; note: % is set by controls: 0 for no effect and ±100 for the full control effect; nearly all actives have a fitted effect of over 75% in size
Target sequence (Q96KQ7 913-1193 limits assumed): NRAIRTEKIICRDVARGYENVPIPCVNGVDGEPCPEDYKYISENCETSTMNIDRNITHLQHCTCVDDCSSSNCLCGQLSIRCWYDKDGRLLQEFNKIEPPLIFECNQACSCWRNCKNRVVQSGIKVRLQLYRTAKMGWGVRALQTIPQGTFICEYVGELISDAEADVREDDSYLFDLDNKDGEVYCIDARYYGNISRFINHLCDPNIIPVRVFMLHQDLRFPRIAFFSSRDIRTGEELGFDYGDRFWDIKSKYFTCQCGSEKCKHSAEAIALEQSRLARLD
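Quantitative HTS format: methyltransferase activity on a biotin-tagged H3K9 peptide is measured by AlphaScreen, using a rabbit anti-monomethyl-H3K9 antibody with streptavidin donor and anti-IgG acceptor beads. Final levels are 20 nM enzyme, 500 nM peptide, 20 uM SAM; 2 h RT.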
ALOX12 inh – inhibitors of human 12S-lipoxygenase ALOX12 | P18054 | purified 12hLO, xylenol orange hydroperoxide absorbance | Potency, µM (titrated, usually from 108 µM), without a hit: at the highest dose activity change, negative = inhibition, usual class: inhibitors | 580,000 tested, 1.1% active | AID 1671190; note: % is set by controls: 0 for no effect and ±100 for the full control effect
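Hydroperoxide product was detected by ferrous iron/xylenol orange as the 573 to 405 nm absorbance ratio. Arachidonic acid at 40 uM (final) was turned over for 30 min at room temperature by 150 nM human 12hLO, pH 7.0 Hepes buffer, after 15 min compound preincubation.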
The depositor's hits bear a star; ? = inconclusive; . = no result given; ! = not active in a repeat; [ ] = dose if it differs, or a comment. Calls come from the whole dose curve; as a rule, active = well fitted curve in the direction sought with a large enough effect; inconclusive = small, poorly fitted or top-dose-only effect, or another doubt; inactive = no such curve, though single readings can be large; an effect the other way counts as inactive or inconclusive. Potency is the fitted concentration of half-maximal effect.

SMILES | JMJD2A Tudor inh | PLK1 PBD inh | BAZ2B block | HP1b binding inh | G9a inh | ALOX12 inh
Cc1cccc(-c2noc(CCC(=O)NCCc3ccccc3)n2)c1 | -11% | -10% | 15% | 54% | 9% | 7%
CN1C(=O)/C(=N\OC(=O)c2ccccc2Cl)c2ccccc21 | -9% | 2.7µM* | ? | 49% | ? | -18%
Cc1ccc(C(=O)NNC(=O)Cc2nc3nc(C)cc(C)n3n2)cc1 | 8% | -3% | 1% | 30% | . | 1%
O=C(O)CC1(CC(=O)NCCN2CCOCC2)CCCC1 | . | . | . | . | . | -4%
Cc1[nH]c(=O)[nH]c(=S)c1C(=O)Nc1ccc(Cl)c(Cl)c1 | 8.9µM* | -2% | . | -42% | . | ?
CC(C)CCN1CCc2ncc(C(=O)NCCOc3ccccc3)n2CC1 | . | . | . | . | . | 43%[176 µM]
CC(=O)N(c1ccc2oc(=O)sc2c1)S(=O)(=O)c1cccs1 | ? | ? | -9% | 28% | ? | ?
CCCC(=O)Nc1ccc2c(c1)nc(CN1CCN(C(=O)OCC)CC1)n2C(C)C | -13% | . | -36% | 41% | -19%[59 µM] | 0%
CC12CCC(C/C1=N\N=C1\NC(=O)/C(=C\c3ccc(Cl)cc3)S1)C2(C)C (stereo not drawn) | -33% | 24µM* | -4% | 22% | -9% | -23%
CSc1cccc(NC(=S)N2CCC(c3ccccc3)C2)c1 (stereo not drawn) | -26% | -21% | -26% | 56% | 0% | ?
CC1Sc2ccc(C#N)cc2N(Cc2cccc(C(F)(F)F)c2)C1=O (stereo not drawn) | . | -6% | . | . | . | 5%
CN1CCN(C(=O)c2c(O)c3cccc4c3n(c2=O)CCC4)CC1 | 0% | -2% | . | 39% | 14µM* | ?
CCOc1ccccc1CN1CCN(Cc2cccc3nonc23)CC1CCO (stereo not drawn) | -16% | -9% | -21% | 5% | -7% | 7%
Cc1c(NC(=O)c2ccc3c4c(cccc24)CC3)c(=O)n(-c2ccccc2)n1C | -35% | ? | -2% | -20% | 0%[12.7 µM] | 1%
CC(C)Sc1oc(-c2ccco2)nc1S(=O)(=O)c1ccc(F)cc1 | ? | -19% | -20% | 21% | 10µM* | 28µM*!
CNC(=O)/C(C#N)=C/c1cn(CC(=O)NCc2ccco2)c2ccccc12 | -29% | -6% | -15% | 33% | 7% | ?
O=C1C2CC=C(Cl)CC2C(=O)N1CC1OCCc2ccccc21 (stereo not drawn) | -4% | -16% | -10% | 35% | ? | 20µM*
COC(=O)C(C(=O)Nc1ccc(OC)cc1)C1CCCCCC1 (stereo not drawn) | -7% | -7% | -3% | 39% | -19%[59 µM] | 3%
Cc1nn(S(=O)(=O)c2ccc(C(C)C)cc2)c(C)c1S(=O)(=O)N1CCOCC1 | 79µM* | -7% | ? | 41% | 35µM* | ?
S=C(NC1CCCCC1)NN(c1ccccc1)c1ccccc1 | -31% | -3% | ? | -8% | 8%[59 µM] | 40µM*
C=CCNC(=O)c1cc(-c2ccccc2)sc1N | . | -27% | . | . | . | -27%
O=C(CSc1ccc(Cl)cc1)Nc1cc(-c2nc3ncccc3o2)ccc1Cl | . | . | -12% | . | 9%[59 µM] | -11%
O=C(Cc1ccc(Cl)cc1)Nc1ccc(S(=O)(=O)Nc2ncccn2)cc1 | -9% | -10% | -29% | 40% | 79µM* | ?
COC(=O)c1c(NC(=O)c2cc3nc(-c4ccc(Br)cc4)cc(C(F)(F)F)n3n2)sc2c1CCCC2 | -12% | . | 2% | 18% | 11%[59 µM] | 0%
O=S1(=O)N=C(N/N=C/c2ccc(Br)o2)c2ccccc21 | ? | -7% | 0% | 19% | 40µM* | 1%
Cc1ccccc1OCCCCCCN1CCNCC1 | -27% | -6% | . | -4% | . | ?
Cc1ccc(NC(=O)CN(C)C(=O)c2cccc(Br)c2)cc1 | ? | 30µM* | -2% | 9% | 15% | .
